Reference: ChEMBL document CHEMBL1961873, “Compounds: GSK PKIS; Assays: Nanosyn kinase panel” (2012)

Experiments:
[1] = molecular target: Mitogen-activated protein kinase 3 (Homo sapiens) (UniProt P27361); settings: at 1 µM;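 also: values are mean percent inhibition of MAPK3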
[2] = molecular target: SRSF protein kinase 3 (Homo sapiens) (UniProt Q9UPE1); settings: at 0.1 µM
[3] = molecular target: SRSF protein kinase 3 (Homo sapiens) (UniProt Q9UPE1); settings: at 1 µM
[4] = molecular target: Mitogen-activated protein kinase 14 (Homo sapiens) (UniProt Q16539); settings: at 0.1 µM
[5] = molecular target: Mitogen-activated protein kinase 14 (Homo sapiens) (UniProt Q16539); settings: at 1 µM
[6] = molecular target: Mitogen-activated protein kinase 11 (Homo sapiens) (UniProt Q15759); settings: at 0.1 µM
[7] = molecular target: Mitogen-activated protein kinase 11 (Homo sapiens) (UniProt Q15759); settings: at 1 µM
[8] = molecular target: T1, Mitogen-activated protein kinase 13 (Homo sapiens) (UniProt O15264); settings: at 0.1 µM
T1 sequence (whole entry): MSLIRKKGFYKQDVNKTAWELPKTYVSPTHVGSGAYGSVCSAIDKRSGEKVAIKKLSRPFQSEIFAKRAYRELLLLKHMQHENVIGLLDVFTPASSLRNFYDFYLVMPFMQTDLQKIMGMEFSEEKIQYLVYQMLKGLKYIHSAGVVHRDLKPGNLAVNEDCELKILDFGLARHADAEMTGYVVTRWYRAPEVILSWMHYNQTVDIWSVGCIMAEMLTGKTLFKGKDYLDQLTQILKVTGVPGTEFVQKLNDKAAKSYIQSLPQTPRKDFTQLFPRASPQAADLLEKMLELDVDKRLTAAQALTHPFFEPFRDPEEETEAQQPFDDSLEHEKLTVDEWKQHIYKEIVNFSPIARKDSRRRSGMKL

[9] = molecular target: T1, Mitogen-activated protein kinase 13 (Homo sapiens); settings: at 1 µM
[10] = molecular target: T2, Mitogen-activated protein kinase 12 (Homo sapiens) (UniProt P53778); settings: at 0.1 µM
T2 sequence (whole entry): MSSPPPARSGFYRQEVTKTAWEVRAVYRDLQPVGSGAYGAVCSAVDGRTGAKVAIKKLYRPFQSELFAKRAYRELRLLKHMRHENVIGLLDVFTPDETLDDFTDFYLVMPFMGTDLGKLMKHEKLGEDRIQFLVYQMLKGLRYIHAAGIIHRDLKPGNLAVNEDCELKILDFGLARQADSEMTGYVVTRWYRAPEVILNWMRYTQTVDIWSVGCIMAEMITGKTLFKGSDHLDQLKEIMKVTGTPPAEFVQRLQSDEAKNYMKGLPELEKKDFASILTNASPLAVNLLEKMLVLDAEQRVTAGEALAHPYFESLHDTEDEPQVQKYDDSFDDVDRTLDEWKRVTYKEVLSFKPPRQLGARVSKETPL

Chain of Mitogen-activated protein kinase 3 (Homo sapiens) (P27361 whole entry): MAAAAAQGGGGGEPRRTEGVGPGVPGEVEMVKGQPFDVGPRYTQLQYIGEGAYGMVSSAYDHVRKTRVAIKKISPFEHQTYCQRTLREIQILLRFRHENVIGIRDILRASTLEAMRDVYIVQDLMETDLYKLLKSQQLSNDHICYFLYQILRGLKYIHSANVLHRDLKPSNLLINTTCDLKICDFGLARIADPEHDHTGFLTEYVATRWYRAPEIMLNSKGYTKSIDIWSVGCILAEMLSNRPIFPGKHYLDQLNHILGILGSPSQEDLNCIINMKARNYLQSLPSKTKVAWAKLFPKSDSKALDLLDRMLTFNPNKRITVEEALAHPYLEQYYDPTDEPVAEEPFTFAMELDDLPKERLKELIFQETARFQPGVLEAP
Chain of Mitogen-activated protein kinase 14 (Homo sapiens) (Q16539 whole entry): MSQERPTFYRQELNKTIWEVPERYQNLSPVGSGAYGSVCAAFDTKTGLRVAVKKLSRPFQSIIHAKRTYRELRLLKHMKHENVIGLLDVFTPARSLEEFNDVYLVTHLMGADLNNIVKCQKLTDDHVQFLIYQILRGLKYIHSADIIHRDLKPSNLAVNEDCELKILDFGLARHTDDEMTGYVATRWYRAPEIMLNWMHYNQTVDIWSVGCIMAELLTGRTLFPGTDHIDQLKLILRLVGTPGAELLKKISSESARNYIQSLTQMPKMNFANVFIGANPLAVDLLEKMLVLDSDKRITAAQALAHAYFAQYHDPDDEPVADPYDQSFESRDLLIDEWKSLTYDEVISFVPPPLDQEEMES
Chain of SRSF protein kinase 3 (Homo sapiens) (Q9UPE1 whole entry): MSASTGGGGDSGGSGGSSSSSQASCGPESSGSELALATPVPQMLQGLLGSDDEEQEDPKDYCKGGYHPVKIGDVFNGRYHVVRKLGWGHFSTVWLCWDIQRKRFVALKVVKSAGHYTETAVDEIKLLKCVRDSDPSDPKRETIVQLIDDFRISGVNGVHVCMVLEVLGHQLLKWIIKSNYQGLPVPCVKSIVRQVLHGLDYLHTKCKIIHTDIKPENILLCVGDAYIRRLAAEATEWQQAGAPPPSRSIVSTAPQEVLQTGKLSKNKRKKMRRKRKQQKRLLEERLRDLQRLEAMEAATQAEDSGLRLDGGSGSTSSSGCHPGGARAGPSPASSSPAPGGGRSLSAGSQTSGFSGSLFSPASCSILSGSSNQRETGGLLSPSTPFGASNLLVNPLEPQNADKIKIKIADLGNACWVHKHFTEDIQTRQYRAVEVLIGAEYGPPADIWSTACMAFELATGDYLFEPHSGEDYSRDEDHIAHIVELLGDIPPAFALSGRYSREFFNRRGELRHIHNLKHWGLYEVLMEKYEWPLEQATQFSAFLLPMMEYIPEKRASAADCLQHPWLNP
Chain of Mitogen-activated protein kinase 11 (Homo sapiens) (Q15759 whole entry): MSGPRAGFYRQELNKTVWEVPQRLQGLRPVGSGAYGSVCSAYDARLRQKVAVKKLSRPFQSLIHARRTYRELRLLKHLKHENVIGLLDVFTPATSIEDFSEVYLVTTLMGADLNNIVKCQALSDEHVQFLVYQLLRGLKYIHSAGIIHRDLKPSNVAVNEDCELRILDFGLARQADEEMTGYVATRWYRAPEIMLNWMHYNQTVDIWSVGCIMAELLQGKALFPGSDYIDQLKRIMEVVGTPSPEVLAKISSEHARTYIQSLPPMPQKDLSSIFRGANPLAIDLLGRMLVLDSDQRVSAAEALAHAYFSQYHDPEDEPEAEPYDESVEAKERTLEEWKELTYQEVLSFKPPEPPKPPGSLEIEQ

Row | SMILES | inhibition [1] [%] | inhibition [2] [%] | inhibition [3] [%] | inhibition [4] [%] | inhibition [5] [%] | inhibition [6] [%] | inhibition [7] [%] | inhibition [8] [%] | inhibition [9] [%] | inhibition [10] [%]
1 | NS(=O)(=O)c1cccc(-c2ccc3c(NC(=O)C4CC4)n[nH]c3c2)c1 | -0.05 | -0.57 | -6.73 | 6.37 | 9.34 | 1.5 | 5.3 | -0.02 | -0.14 | -0.74
2 | CC(C)=Cc1cccc2c1/C(=N/Nc1ccc(S(N)(=O)=O)cc1)C(=O)N2 | 2.62 | -0.98 | 3.29 | 0.04 | 1.72 | 0.78 | 5.29 | 0.28 | 1.32 | -0.48
3 | O=C1NC(=O)C(c2cccc(Cl)c2)=C1Nc1ccc(O)c(Cl)c1 | 2.28 | -0.01 | 2.47 | 1.38 | 8.66 | 1.96 | 4.99 | 0.26 | 0.3 | -0.58
4 | COc1ccc2cc(-c3c(-c4ccncc4)nc(-c4ccc([S+](C)[O-])cc4)n3C)ccc2c1 (stereo unspecified) | 0.18 | -1.39 | -1.03 | 1.72 | 8.34 | 3.87 | 7.24 | -1.65 | 3.19 | 2.2
5 | Cc1ccc(C(=O)NC2CCCCC2)cc1-c1ccc(C(=O)NCC2CC2)cc1 | 0.88 | 1.95 | 0.5 | 5.36 | 17.4 | 4.59 | 14.2 | 1.77 | 2.53 | -0.98
6 | CC1=C(C(=O)Nc2ccc3[nH]ncc3c2)C(c2ccc3ccccc3c2)CC(=O)N1 (stereo unspecified) | 22.4 | 0.02 | -0.13 | 3.64 | 5.06 | -1.05 | 2.44 | 3.08 | 2.24 | -0.44
7 | NC(=O)c1ccc(-c2nc(-c3ccccn3)c(-c3ccc4c(c3)OCO4)[nH]2)cc1 | 1.38 | -1.12 | 0.34 | 7.26 | 15.5 | 5.42 | 10.6 | 1.16 | 2.44 | 0.17
8 | O=C1NC(=O)C(c2ccccc2Cl)=C1Nc1cccc(O)c1 | 1.29 | 1.93 | 4.52 | 2.48 | 4.36 | 2.37 | 0.91 | 1.98 | 4.14 | 5.33
9 | COc1ccc(COc2ccc(Cc3cnc(N)nc3N)cc2OC)cc1 | 0.29 | 2.01 | 0.79 | 0.58 | 4.45 | 2.44 | 1 |  | 0.37 | -1.2
10 | Nc1ncnc2occ(-c3ccc(NC(=O)Nc4cccc(C(F)(F)F)c4)cc3)c12 | 3.6 | 19 | 62.5 | 16.1 | 43.4 | 9.18 | 41 | 6.92 | 19.3 | 7.81
11 | Cc1cc(O)cc(C)c1/C=C/c1cncc(-c2nn[nH]n2)c1 | 5.1 | 0.25 | -0.18 | 8.41 | 12.6 | 3.52 | 3.01 | 3.42 | 5.1 | 1.46
12 | CS(=O)(=O)CCNCc1ccc(-c2ccc3ncnc(Nc4ccc(OCc5ccccc5)c(Cl)c4)c3c2)o1 | 0.5 | 2.57 | 4.72 | -0.17 | 3.25 | -1.17 | 0.8 | 0.47 | 2.09 | 1.33
13 | CCn1c(-c2nonc2N)nc2c(N3CCCC3)nccc21 | 1.82 | 0.04 | -1.21 | 1.24 | -3.47 | 0.58 | 2.54 | -0.53 | -1.01 | 0.01
14 | CCn1c(-c2nonc2N)nc2c(C#CC(C)(C)O)nc(CN3CCCC3)cc21 | 0.84 | -1.03 | -0.96 | 0.68 | -0.47 | -2.47 | 0.28 | 0.31 | -1.59 | 1.31
15 | O=C1NC(=O)C(c2ccc(Cl)cc2)=C1Nc1ccc(Cl)c(C(=O)O)c1 | 0 | 0.85 | 1.51 | 0.32 | -0.58 | -1.36 | -1.39 | -5.51 | -3.8 | -2.36
16 | N#Cc1c(NC(=O)c2cccc3ccccc23)sc2c1CCCC2 | 0.11 | -0.61 | -2.89 | 2.97 | 5.23 | 0.78 | 4.42 | 2.16 | 3.76 | 2.38
17 | CCn1c(-c2nonc2N)nc2ccncc21 | 1.29 | -2.05 | -2.78 | 2.59 | 3.78 | 2.84 | 2.34 | 0.59 | 0.17 | 2.32

Row | SMILES | inhibition [1] [%] | inhibition [2] [%] | inhibition [3] [%] | inhibition [4] [%] | inhibition [5] [%] | inhibition [6] [%] | inhibition [7] [%] | inhibition [8] [%] | inhibition [9] [%] | inhibition [10] [%]
18 | COC(=O)Nc1nc2cc(Oc3cccc(NC(=O)Nc4cc(C(F)(F)F)ccc4F)c3)ccc2[nH]1 | 0.49 | -1.97 | -3.98 | 2.37 | 5.26 | 1.03 | 1.94 | -4.01 | -0.11 | 0.33
19 | COc1cc2c(cc1Nc1nc(N3CCc4ccccc43)c3cc[nH]c3n1)N(C(=O)CN(C)C)CC2 | 1.51 | 0.87 | 1.46 | 3.41 | 3.7 | 2.84 | 1.85 | 0.4 | 2.2 | 0.57
20 | COc1cc2ncn(-c3cc(O[C@H](C)c4ccccc4Cl)c(C(N)=O)s3)c2cc1OC | 4.54 | -0.2 | 8.42 | 5.73 | 6.35 | 3.71 | 4.9 | 2.38 | 3.77 | 2.99
21 | CNC(=O)c1cncc(/C=C/c2c(Cl)cccc2Cl)c1 | 3.8 | 2.22 | 0.6 | 6.41 | 8.04 | 2.44 | 4.25 | 3.64 | 5.05 | 3.45
22 | CC(=O)Nc1cccc(C#Cc2cncnc2Nc2ccc(OCc3cccc(F)c3)c(Cl)c2)n1 | 1.62 | -0.01 | 3.44 | -0.35 | -1.8 | 0.21 | 3.12 | -1.33 | -1.57 | -2.16
23 | CCCN1CCC=C(c2ccc(Nc3nc(Nc4ccccc4C(N)=O)c4cc[nH]c4n3)c(C)c2)C1 | 11.3 | 4.11 | 12.7 | 4.64 | 7.87 | 2.75 | 7.8 | 4.35 | 8.15 | 3.52
24 | COC(=O)Nc1nc2cc(Oc3ccc(NC(=O)Nc4cccc(C(=O)O)c4)cc3)ccc2[nH]1 | 2.25 | 1.98 | 3.99 | -1.1 | 1.12 | 0.94 | -1.18 | -0.17 | -0.69 | 0.51
25 | COc1cc(C=NNc2ncnc3c2cnn3-c2ccccc2)ccc1O | 1.84 | 2.22 | 4.19 | 4.51 | 10.7 | 3.59 | 9.09 | 3.08 | 7.17 | 1.85
26 | CCn1c(-c2nonc2N)nc2cncc(C(=O)N3CCNCC3)c21 | 7.02 | 0.64 | -1.54 | 14.5 | 20.5 | 5.86 | 5.3 | 6.15 | 7.35 | 3.73
27 | CN(C)c1cc2c(Nc3ccc4nc(Cc5ccccc5)[nH]c4c3)ncnc2cn1 | 4.66 | -0.28 | -1.52 | 6.65 | 9.66 | 1.34 |  | 1.99 | 5.16 | 5.41
28 | CN1CCC(C(=O)Nc2n[nH]c3nnc(-c4ccccc4)cc23)CC1 | 7.39 | -1.72 | -1.01 | 2.08 | 5.41 | 5.95 | 5.33 | 1.73 | 5.59 | 3.05
29 | Fc1cccc(COc2ccc(Nc3ncnc4cc(-c5ccc[nH]5)sc34)cc2Cl)c1 | 1.55 | -2.27 | -1.34 | 1.24 | 4.89 | 0.23 | -0.16 | 1.98 | 2.15 | 4.35
30 | COc1ccc(-c2coc3ncnc(N)c23)cc1 | 2.51 | -0.31 | -3.44 | 4.37 | 13.4 | 4.69 | 7.25 | 1.38 | 5.26 | 1.11
31 | Nc1nc(-c2ccccn2)c(-c2ccc3ncccc3n2)s1 | 1.04 | 0.57 | 0.83 | -0.64 | 6.59 | 1.28 | 3.29 | 2.8 | 5.95 | -0.21
32 | Cc1nnc(-c2ccc(C)c(-c3ccc(C(=O)Nc4cccc(C#N)c4)cc3)c2)o1 | 5.78 | -2.92 | -1.26 |  |  | 5.2 | 22.9 | 3.5 | 1.58 | -0.3
33 | Cc1ccc(NC(=O)c2ccnc(N3CCCC3)c2)cc1-c1ccc(C(=O)NCC2CC2)cc1 | 3.65 | -0.5 | -0.3 | 38.3 | 79.6 | 40.9 | 78.9 | 3.45 | 5.79 | 4.49
34 | COc1cc2ncn(-c3cc(OCc4ccccc4Cl)c(C(N)=O)s3)c2cc1OC | 1.75 | -0.61 | -1.33 | 2.7 | 18.4 | 1.39 | 4.07 | 0.95 | 0.78 | 1.88
